Results as given in ChEMBL document CHEMBL3988442, “University of Dundee, Small-Polar-MMV Screening Library” (2021).
For some of these results: Potency and affinity values are given separately.

Legend:
Set-up in all cases: scale not given: direction of the effect not stated beside the values
[1] = molecular target: Protein translocase subunit SecA (Escherichia coli (strain K12)) (UniProt P10408); experiment: Assay to Identify E. coli SecA ATPase Inhibitors; type: functional; conditions: 30 µM
[2] = molecular target: T1, Ubiquitin-activating enzyme e1, putative (Leishmania donovani (strain BPK282A1)) (UniProt E9BSI1); experiment: Leishmania donovani Ubiquitin Activating Enzyme (LdE1); type: functional; conditions: 30 µM
T1 sequence (whole entry): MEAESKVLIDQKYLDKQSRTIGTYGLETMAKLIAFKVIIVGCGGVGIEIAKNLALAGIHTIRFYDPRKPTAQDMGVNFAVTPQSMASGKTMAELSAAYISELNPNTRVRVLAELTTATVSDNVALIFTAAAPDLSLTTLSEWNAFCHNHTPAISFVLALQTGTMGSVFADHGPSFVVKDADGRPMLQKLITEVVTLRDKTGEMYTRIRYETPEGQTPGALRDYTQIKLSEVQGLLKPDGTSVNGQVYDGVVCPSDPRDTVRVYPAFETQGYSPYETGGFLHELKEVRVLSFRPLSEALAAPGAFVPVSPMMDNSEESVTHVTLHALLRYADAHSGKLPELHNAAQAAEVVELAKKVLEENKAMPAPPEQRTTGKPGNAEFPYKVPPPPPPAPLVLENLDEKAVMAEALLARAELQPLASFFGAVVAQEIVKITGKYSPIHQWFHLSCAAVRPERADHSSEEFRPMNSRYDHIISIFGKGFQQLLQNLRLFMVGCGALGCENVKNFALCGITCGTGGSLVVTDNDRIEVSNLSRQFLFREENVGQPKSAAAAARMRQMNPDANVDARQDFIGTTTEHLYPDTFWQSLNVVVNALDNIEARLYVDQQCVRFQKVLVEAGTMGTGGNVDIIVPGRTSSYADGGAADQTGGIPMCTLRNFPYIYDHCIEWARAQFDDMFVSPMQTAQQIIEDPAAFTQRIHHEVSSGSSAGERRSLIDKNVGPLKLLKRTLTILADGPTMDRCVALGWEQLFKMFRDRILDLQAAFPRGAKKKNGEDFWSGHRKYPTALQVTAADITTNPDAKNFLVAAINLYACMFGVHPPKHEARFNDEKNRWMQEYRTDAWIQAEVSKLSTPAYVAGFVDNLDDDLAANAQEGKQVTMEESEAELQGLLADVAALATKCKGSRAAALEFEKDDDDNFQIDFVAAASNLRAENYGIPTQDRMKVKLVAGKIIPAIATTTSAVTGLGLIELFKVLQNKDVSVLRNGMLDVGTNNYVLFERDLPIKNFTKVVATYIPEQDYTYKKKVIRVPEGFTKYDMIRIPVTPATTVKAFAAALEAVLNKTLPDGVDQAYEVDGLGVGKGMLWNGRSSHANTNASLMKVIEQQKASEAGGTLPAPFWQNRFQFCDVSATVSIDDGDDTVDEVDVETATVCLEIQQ

[3] = molecular target: AMP-activated protein kinase, AMPK (Homo sapiens) (UniProt P54646+O43741+P54619+Q9UGJ0+Q9Y478+Q13131+Q9UGI9); experiment: AMP-dependent Kinase enzyme assay. An in vitro enzyme assay that detects ADP turnover that is directly proportional to AMPK activity. This uses naive AMPK that is activated during the assay with MK-8722; type: functional; conditions: 30 µM
[4] = molecular target: Sialic acid-binding Ig-like lectin 9 (Homo sapiens) (UniProt Q9Y336); experiment: Hs-Siglec9 ALPHAscreen SOP 20170721; conditions: 10 µM
Sequence of Sialic acid-binding Ig-like lectin 9 (Homo sapiens) (Q9Y336 whole entry): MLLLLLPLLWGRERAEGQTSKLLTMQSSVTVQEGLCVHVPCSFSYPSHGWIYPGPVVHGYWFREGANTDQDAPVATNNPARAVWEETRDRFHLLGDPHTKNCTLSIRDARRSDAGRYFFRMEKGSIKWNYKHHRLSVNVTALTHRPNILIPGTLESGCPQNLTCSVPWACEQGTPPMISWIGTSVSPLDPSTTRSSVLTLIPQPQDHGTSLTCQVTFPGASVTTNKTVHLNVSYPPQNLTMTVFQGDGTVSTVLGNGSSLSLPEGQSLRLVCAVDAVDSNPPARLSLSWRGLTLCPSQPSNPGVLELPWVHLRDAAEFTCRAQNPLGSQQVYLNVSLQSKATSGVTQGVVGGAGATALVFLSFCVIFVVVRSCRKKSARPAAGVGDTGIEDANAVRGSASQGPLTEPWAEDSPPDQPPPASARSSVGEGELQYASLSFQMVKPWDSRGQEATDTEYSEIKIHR

Trypanosoma cruzi = experiment: Trypanosoma cruzi phosphomannomutase and mannose-1-phosphate guanylyltransferase assay; type: functional; conditions: 10 µM
[5] = molecular target: T2, Arginase-2, mitochondrial (Homo sapiens) (UniProt P78540); experiment: in vitro enzyme assay to detect the production of urea directly proportional to the activity of Arginase II; type: functional; conditions: 33.3 µM; further: in the data most compounds retested in dose-response had high values
T2 sequence (whole entry): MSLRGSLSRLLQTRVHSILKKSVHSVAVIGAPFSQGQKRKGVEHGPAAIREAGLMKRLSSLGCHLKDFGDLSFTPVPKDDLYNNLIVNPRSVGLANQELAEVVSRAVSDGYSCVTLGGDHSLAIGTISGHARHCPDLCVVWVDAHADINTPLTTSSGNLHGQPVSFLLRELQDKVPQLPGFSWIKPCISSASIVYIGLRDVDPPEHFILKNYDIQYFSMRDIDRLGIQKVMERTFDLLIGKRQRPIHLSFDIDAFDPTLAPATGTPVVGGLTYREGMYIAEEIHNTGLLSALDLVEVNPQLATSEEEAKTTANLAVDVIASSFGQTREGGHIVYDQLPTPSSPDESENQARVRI

[6] = molecular target: T3, Proteasome subunit beta (Trypanosoma cruzi) (UniProt O96673); experiment: Trypanosoma cruzi proteasome chymotrypsin-like activity (TcProtChymo) assay.; further: in the data most compounds retested in dose-response had high values; type: functional; conditions: 9.37 µM
T3 sequence (whole entry): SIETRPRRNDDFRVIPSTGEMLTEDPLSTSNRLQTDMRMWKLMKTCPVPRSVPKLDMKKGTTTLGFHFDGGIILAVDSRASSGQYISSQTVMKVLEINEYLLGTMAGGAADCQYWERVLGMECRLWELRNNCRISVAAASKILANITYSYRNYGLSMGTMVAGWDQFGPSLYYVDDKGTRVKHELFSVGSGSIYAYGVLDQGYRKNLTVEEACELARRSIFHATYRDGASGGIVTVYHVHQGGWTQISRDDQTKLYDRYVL

Homo sapiens = species: Homo sapiens; experiment: To identify inhibition of the IFN signalling (Jak-Stat) pathway via expression of an eGFP reporter gene under the control of an IFN-stimulated response element (ISRE) containing MxA promoter.; type: functional; conditions: 30 µM
[7] = molecular target: T4, Tyrosyl-tRNA synthetase, putative (Trypanosoma cruzi (strain CL Brener)) (UniProt Q4DSP6); experiment: Trypanosoma cruzi tyrosyl tRNA synthetase (TcYRS) _High Tyrosine SOP; type: functional; conditions: 30 µM; further: in the data most compounds retested in dose-response had high values
T4 sequence (whole entry): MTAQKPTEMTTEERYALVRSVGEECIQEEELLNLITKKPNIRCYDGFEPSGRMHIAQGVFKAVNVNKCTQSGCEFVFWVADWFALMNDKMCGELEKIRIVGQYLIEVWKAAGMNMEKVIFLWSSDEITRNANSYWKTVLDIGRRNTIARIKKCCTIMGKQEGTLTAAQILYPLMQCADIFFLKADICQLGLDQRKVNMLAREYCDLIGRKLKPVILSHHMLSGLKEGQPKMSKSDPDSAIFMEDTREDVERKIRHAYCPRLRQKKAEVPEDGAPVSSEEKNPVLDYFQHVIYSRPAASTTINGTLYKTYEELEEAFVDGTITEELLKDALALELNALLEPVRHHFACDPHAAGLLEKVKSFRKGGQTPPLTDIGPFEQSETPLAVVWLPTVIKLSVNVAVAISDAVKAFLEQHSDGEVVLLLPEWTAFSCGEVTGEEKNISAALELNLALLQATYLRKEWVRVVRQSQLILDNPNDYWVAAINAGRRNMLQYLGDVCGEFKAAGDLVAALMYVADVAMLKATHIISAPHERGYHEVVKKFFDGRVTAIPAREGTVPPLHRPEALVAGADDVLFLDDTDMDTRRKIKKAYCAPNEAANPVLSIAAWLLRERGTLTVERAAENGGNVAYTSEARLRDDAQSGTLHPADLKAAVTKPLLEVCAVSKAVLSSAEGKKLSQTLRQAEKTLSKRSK

[8] = molecular target: T4, Tyrosyl-tRNA synthetase, putative (Trypanosoma cruzi (strain CL Brener)); experiment: Trypanosoma cruzi tyrosyl tRNA synthetase (TcYRS) SOP; type: functional; conditions: 30 µM
[9] = molecular target: Chromo domain-containing protein 1 (Saccharomyces cerevisiae (strain ATCC 204508 / S288c) (Baker's yeast)) (UniProt P32657); experiment: ScCHD-1 Enzyme Inhibition Assay; type: functional; conditions: 30 µM; further: in the data most compounds retested in dose-response had high values
Sequence of Chromo domain-containing protein 1 (Saccharomyces cerevisiae (strain ATCC 204508 / S288c) (Baker's yeast)) (P32657 whole entry, the tested form may be a part): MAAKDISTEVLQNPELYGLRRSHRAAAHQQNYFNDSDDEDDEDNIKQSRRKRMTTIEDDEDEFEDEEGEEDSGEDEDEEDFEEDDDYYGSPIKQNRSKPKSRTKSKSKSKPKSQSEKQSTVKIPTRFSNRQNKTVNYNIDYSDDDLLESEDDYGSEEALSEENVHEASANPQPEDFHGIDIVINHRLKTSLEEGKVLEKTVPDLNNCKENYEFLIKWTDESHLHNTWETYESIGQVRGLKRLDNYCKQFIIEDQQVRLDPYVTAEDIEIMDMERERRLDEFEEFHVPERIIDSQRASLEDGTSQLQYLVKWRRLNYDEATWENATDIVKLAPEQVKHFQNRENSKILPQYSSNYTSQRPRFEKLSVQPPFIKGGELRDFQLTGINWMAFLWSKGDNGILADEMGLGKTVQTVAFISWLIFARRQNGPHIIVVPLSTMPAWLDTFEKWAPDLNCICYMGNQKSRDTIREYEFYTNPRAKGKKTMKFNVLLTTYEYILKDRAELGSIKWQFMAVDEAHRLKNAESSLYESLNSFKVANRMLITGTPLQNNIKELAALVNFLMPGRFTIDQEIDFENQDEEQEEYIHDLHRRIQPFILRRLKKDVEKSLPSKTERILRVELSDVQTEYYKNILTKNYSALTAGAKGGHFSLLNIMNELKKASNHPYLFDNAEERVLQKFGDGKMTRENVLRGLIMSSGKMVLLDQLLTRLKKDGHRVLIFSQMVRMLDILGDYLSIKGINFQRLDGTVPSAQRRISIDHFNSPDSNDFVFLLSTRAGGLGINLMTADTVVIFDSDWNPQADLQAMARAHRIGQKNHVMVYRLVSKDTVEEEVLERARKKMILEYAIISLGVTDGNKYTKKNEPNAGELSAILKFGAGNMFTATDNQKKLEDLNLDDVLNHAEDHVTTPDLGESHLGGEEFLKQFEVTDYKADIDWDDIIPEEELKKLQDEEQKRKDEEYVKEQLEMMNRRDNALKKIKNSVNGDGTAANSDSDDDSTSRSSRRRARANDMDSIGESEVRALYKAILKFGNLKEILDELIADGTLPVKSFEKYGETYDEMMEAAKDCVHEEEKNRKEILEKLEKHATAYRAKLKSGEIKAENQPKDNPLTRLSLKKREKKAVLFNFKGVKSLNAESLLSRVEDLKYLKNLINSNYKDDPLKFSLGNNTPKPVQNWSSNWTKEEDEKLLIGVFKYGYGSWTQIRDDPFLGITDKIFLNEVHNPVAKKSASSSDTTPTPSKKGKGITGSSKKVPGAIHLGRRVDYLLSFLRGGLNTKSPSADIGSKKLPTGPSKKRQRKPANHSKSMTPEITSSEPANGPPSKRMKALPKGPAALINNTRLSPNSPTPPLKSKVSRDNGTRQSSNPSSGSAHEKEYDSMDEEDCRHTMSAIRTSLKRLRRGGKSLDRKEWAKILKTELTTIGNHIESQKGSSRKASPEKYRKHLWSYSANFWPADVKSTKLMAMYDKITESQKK

Sequence of Protein translocase subunit SecA (Escherichia coli (strain K12)) (P10408 whole entry): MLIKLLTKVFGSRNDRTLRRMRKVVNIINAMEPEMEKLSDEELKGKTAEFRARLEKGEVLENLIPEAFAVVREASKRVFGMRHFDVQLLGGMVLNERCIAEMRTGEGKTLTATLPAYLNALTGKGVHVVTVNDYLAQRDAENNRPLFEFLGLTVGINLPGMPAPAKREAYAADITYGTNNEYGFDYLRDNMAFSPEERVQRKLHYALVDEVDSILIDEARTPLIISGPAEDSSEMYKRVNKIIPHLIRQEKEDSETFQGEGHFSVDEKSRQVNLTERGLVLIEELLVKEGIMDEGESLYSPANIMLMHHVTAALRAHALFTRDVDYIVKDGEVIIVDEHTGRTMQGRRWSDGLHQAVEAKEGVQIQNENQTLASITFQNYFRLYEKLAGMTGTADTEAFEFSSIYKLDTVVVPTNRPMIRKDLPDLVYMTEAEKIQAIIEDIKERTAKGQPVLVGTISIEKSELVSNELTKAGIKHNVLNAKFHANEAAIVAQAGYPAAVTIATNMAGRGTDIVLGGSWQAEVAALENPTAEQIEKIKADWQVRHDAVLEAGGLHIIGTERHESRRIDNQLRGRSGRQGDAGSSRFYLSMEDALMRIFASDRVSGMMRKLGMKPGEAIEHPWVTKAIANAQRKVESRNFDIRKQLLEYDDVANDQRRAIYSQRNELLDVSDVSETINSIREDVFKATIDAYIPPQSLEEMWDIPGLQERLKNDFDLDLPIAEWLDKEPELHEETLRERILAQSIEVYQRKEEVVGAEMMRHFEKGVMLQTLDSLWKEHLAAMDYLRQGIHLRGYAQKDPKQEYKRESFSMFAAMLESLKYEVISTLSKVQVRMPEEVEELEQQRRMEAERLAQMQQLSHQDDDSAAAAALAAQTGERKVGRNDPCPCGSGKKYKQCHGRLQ

Row | SMILES | Percent Effect [1] [%] | Percent Effect [2] [%] | Percent Effect [3] [%] | Percent Effect [4] [%] | Percent Effect (Trypanosoma cruzi) [%] | Percent Effect [5] [%] | Percent Effect [6] [%] | Percent Effect (Homo sapiens) [%] | Percent Effect [7] [%] | Percent Effect [8] [%] | Percent Effect [9] [%]
1 | COCCOc1ccccc1C(=O)N1CCCCC1c1nccs1 (stereo not given) | -5.08 | 5.41 | -31.5 | 16.3 | 7.45 | -2.81 | 2.52 | -0.874 | 4.43 | 11.1 | -14.3
2 | O=C1[C@H]2CC[C@H](CN(Cc3ccccc3OC(F)F)C2)N1CC1CC1 | 2.17 | 13.5 | 8.9 | 13.9 | 4.05 | 13.3 | 17.1 | 19 | 7.94 | 17.1 | -1.8
3 | O=C(NCC(Cc1cccc(F)c1)N1CCCC1=O)c1ccccc1 (stereo not given) | -6.41 | -5.48 | 27.6 | -11 | -5.68 | 0 | 13.1 | 6.32 | 1.07 | 5 | -2.23
4 | CC(C)c1ncncc1C(=O)N1CCN(Cc2cscn2)CC1 | -12.5 | 13.5 | -16 | 21.4 | 10.7 | 2.03 | 5.03 | 5.44 | 6.93 | 23.2 | -8.1
5 | COc1cc(N2CC[C@H](O)[C@@H]2Cc2cnn(C)c2)ncn1 | -0.518 | 10.8 | 1.19 | -5.15 | -3.62 | 8.6 | 19.2 | -8.64 | 3.24 | 10.3 | -2.09
